Experimental findings from PubChem BioAssay (EPA / NIEHS) are described below.

In general, AC50 refers to the midpoint of the concentration-response curve, whichever way the signal moves.

Results filed as inconclusive are left out. Active and inactive are the calls of the source. The calls were made as follows: active = hit-call score of the fitted dose curve at least 0.9, where 1 is the maximum; inconclusive = response in the unintended direction; inactive = score below 0.9.

The target in assay [1] is Estrogen receptor (Homo sapiens) (UniProt P03372). Nature of the assay: OT_ER_ERaERa_1440: Odyssey Thera (OT) 24-hour HEK293T Protein-Complementation Assay for Estrogen Receptor-alpha/-alpha Homodimer (AID 2283349).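 Also: hits raise fluorescence above DMSO for agonists and antagonists alike.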 The essentials: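 Cells (HEK293T) carrying the fragment-tagged ERα LBD (aa 310-547) pair are treated with chemical for 24 hours. Nuclear and/or cytoplasmic fluorescence is then quantified on a laser scanning cytometer. Activity is scored as signal gain against DMSO.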
Estrogen receptor (Homo sapiens), sequence (P03372 whole entry, looked up, the tested form may be a part): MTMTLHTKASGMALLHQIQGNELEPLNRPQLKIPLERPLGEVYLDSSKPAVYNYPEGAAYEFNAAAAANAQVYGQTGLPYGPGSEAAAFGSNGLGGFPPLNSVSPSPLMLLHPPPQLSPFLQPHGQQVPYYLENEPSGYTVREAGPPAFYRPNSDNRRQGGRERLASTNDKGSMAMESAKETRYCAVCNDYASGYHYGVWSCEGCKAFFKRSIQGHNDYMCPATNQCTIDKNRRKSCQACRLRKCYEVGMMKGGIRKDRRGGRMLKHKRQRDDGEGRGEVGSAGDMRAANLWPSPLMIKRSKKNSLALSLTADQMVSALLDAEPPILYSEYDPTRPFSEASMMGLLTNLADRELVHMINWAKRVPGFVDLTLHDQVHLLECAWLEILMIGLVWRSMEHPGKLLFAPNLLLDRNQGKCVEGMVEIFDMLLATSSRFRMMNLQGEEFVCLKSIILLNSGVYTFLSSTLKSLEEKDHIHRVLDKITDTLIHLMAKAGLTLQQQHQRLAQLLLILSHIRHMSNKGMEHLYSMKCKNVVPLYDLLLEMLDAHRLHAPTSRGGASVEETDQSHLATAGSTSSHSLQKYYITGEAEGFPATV

The target of assay [2] is T1, Estrogen receptor (Homo sapiens) + Estrogen receptor beta (Homo sapiens) (UniProt P03372+Q92731). Nature of the assay: OT_ER_ERaERb_0480: Odyssey Thera (OT) 8-hour HEK293T Protein-Complementation Assay for Estrogen Receptor-alpha/-beta Heterodimer (AID 2283352). A digest of the protocol: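 HEK293T cells expressing ER-alpha/ER-beta LBD fusions to complementary reporter fragments were dosed with compound for 8 hours. Heterodimer formation was read as increased nuclear (agonist) or nuclear plus cytoplasmic (antagonist) mean fluorescence intensity versus DMSO vehicle.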
T1 sequence (P03372 whole entry, looked up, the tested form may be a part): as above
T1 sequence (Q92731 whole entry, looked up, the tested form may be a part): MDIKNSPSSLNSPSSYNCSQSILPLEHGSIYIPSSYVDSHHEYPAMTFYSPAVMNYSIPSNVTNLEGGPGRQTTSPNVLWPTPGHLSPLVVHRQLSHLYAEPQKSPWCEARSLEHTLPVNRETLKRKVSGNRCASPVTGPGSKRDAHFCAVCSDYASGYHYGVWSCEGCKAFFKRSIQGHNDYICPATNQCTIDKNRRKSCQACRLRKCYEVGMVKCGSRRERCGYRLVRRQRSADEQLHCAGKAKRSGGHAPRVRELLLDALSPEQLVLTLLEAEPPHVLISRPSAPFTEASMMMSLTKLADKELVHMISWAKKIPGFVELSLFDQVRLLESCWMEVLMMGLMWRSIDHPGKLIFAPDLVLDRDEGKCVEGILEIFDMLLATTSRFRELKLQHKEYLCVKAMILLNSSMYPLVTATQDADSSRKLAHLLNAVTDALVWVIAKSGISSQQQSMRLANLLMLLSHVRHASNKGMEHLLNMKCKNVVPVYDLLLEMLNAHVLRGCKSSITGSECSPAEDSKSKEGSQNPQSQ

Assay [3] addresses Androgen Receptor/SRC-1 Co-activator, AR (gene 367) (UniProt P10275). Nature of the assay: OT_AR_ARSRC1_0960: Odyssey Thera (OT) 16-hour HEK293T Protein-Complementation Assay for Androgen Receptor/SRC-1 Co-activator (AID 2283353).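 Also: actives raise the signal above DMSO so potency reflects increased AR and SRC-1 complex.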 A digest of the protocol: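 Stable HEK293T line carries AR and SRC-1 each linked to a Venus fragment; chemicals are applied for 16 h, cells imaged at two wavelengths, and the 488 nm nucleus/cytoplasm ratio is taken as the signal, rising relative to DMSO.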

Assay [4] shares this target. Description: OT_AR_ARSRC1_0480: Odyssey Thera (OT) 8-hour HEK293T Protein-Complementation Assay for Androgen Receptor/SRC-1 Co-activator (AID 2283354).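 Also: hits raise the complementation signal above DMSO so AC50 marks enhancers.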 The essentials: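 Split-Venus PCA, stable HEK293T, AR/SRC-1 fusions; 8 h exposure. Readout: 488nm N/C fluorescence ratio, ≥400 cells/image; fitted upward vs DMSO baseline.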
Assay [5] has as its target T1, Estrogen receptor (Homo sapiens) + Estrogen receptor beta (Homo sapiens). Nature of the assay: OT_ER_ERaERb_1440: Odyssey Thera (OT) 24-hour HEK293T Protein-Complementation Assay for Estrogen Receptor-alpha/-beta Homodimer (AID 2283356).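 Also: heteromer of ER alpha and ER beta binding domains; hits raise reporter fluorescence and both agonists and antagonists give an increase.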 The essentials: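 HEK293T cells stably expressing a PCA pair of ERα LBD (aa 310-547) and ERβ LBD (aa 263-489) were dosed for 24 h. Fluorescence intensity increase versus DMSO vehicle was fitted as gain-of-signal.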

The target in assay [6] is Estrogen receptor beta (Homo sapiens) (UniProt Q92731). Nature of the assay: OT_ER_ERbERb_0480: Odyssey Thera (OT) 8-hour HEK293T Protein-Complementation Assay for Estrogen Receptor-beta/-beta Homodimer (AID 2283357).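 Also: active means signal gain over DMSO baseline.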 The essentials:
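Homodimerization of ER-beta LBD measured by protein-fragment complementation in HEK293T; 8 h dosing; fixed, Draq5 counterstain; fluorescence intensity gain over DMSO baseline, positive fitting direction; laser scanning cytometry.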

The target of assay [7] is Nuclear receptor subfamily 1 group I member 2 (Homo sapiens) (UniProt O75469). Description: NVS_NR_hPXR: NovaScreen (NVS) Nuclear Receptor Binding Assay for human Pregnane X Receptor (PXR) (AID 2283365).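 Also: a drop in FRET signal versus DMSO baseline means the compound binds.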 The essentials: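 Cell-free binding assay with extracted human PXR protein, read by TR-FRET 2 h after dosing; loss of signal relative to DMSO baseline indicates binding. Primary screen at 25 uM in duplicate, actives retested in concentration series.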
Nuclear receptor subfamily 1 group I member 2 (Homo sapiens), sequence (O75469 whole entry, looked up): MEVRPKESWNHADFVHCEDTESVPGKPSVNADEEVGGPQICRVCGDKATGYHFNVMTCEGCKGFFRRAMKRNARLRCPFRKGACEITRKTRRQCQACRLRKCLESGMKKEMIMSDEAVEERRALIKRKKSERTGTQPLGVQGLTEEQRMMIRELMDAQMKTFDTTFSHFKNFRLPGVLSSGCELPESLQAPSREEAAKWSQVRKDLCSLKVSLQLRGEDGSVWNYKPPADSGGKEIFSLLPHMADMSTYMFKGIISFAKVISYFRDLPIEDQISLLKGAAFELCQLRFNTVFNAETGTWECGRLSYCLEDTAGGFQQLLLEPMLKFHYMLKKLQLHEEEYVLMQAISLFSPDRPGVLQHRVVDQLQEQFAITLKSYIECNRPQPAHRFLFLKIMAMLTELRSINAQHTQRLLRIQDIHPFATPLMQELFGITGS

Assay [8] has as its target Estrogen receptor (Homo sapiens) (UniProt P03372). Nature of the assay: NVS_NR_hER: NovaScreen (NVS) Nuclear Receptor Binding Assay for human Estrogen Receptor (ER) (AID 2283348). The essentials: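 MCF7-derived receptor extract, radiolabelled ligand, competitive displacement. Read: scintillation counts at 18 h. DMSO = negative control/baseline. Primary 25 uM duplicate; follow-up concentration–response.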

Assay [9] concerns the target human Peroxisome Proliferator-activated Receptor alpha (PPARa), PPARA (gene 5465) (UniProt Q07869). Nature of the assay: NVS_NR_hPPARa: NovaScreen (NVS) Nuclear Receptor Binding Assay for human Peroxisome Proliferator-activated Receptor alpha (PPARa) (AID 2283359).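 Also: activity means loss of TR-FRET signal versus DMSO baseline.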 The essentials:
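TR-FRET signal measured at 1 h post-dosing; loss-of-signal versus DMSO negative control taken as activity. Extracted gene-protein, cell-free format. Initial single-point duplicates at 25 uM, then concentration-response retests.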

Assay [10] deals with Retinoic acid receptor alpha (Homo sapiens) (UniProt P10276). Nature of the assay: NVS_NR_hRARa_Agonist: NovaScreen (NVS) Nuclear Receptor Binding Assay for human Retinoic Acid Alpha Receptor Agonism (RAR) (AID 2283361). A digest of the protocol: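 TR-FRET signal, 2 h post-dosing; cell-free extracted protein; DMSO = baseline, positive fitting direction; 25 uM single-point duplicate, then concentration series for actives.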

Assay [11] deals with rat Androgen Receptor (AR), Ar (gene 24208) (UniProt P15207). Nature of the assay: NVS_NR_rAR: NovaScreen (NVS) Nuclear Receptor Binding Assay for rat Androgen Receptor (AR) (AID 2283366). A digest of the protocol: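 Actives from a duplicate single-concentration (25 uM) primary run went on to concentration series. Displacement of radioligand was counted by filtration and scintillation, 18 h post-dose, using prostate extracts from testosterone-pretreated rats, with DMSO as baseline.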

The target of assay [12] is human Dopamine Transporter (DAT), SLC6A3 (gene 6531) (UniProt Q01959). Description: NVS_TR_hDAT: NovaScreen (NVS) Transporter Assay for human Dopamine Transporter (DAT) (AID 2283374).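 Also: activity means loss of bound radioligand signal relative to DMSO.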 The essentials: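 hDAT membranes + tritiated/iodinated radioligand, competitive displacement; 1 h; filter scintillation readout. Single conc 25 uM (duplicate), then conc-response for actives. DMSO = negative control.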
human Dopamine Transporter (DAT), SLC6A3 (gene 6531), sequence (Q01959 whole entry, looked up): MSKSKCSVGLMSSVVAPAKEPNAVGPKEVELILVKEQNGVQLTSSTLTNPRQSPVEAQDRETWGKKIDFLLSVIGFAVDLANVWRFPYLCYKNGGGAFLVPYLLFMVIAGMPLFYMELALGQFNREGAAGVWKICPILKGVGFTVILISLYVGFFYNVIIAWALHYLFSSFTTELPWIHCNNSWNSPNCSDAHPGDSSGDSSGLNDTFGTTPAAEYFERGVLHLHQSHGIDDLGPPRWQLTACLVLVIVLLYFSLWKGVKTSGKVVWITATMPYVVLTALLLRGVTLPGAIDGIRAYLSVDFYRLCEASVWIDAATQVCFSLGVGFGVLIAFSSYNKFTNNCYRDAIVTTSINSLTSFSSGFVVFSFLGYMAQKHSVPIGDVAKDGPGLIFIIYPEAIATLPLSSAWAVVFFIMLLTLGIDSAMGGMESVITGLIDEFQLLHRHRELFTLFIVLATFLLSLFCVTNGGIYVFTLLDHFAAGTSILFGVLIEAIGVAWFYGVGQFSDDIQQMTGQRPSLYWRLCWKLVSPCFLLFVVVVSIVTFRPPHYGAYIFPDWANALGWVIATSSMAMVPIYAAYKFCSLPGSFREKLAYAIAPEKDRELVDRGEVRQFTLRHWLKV

Assay [13] addresses PGR (gene 5241) (UniProt P06401). Nature of the assay: NVS_NR_hPR: NovaScreen (NVS) Nuclear Receptor Binding Assay for human Progestron Receptor (PR) (AID 2283360).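 Also: active means loss of bound radioligand signal versus DMSO baseline.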 The essentials: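 Cell-free radioligand binding using receptor protein extracted from T47D cells, read by scintillation counting 18 hours after dosing. Loss of signal relative to DMSO baseline indicates displacement; primary screen single concentration 25 uM in duplicate, actives followed in concentration series.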

The test system of assay [14] is guinea pig Dopamine Transporter (DAT), gene 100714898. Nature of the assay: NVS_TR_gDAT: NovaScreen (NVS) Transporter Assay for guinea pig Dopamine Transporter (DAT) (AID 2283369).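 Also: active compounds lower bound radioligand signal relative to DMSO.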 The essentials:
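Guinea pig striatal membranes; radioligand displacement measured by filter-based scintillation counting 2 h after dosing. Initial duplicate screen at 25 uM, then concentration-response up to 50 uM for hits; loss of signal versus DMSO baseline.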

For assay [15], the target named is rat Serotonin Transporter (SERT), Slc6a4 (gene 25553) (UniProt P31652). Nature of the assay: NVS_TR_rSERT: NovaScreen (NVS) Transporter Assay for rat Serotonin Transporter (SERT) (AID 2283375). A digest of the protocol:
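Rat forebrain membranes were incubated with test chemical for 1 hour; radioligand binding to SERT was measured by filter-based scintillation counting. Primary screen ran in duplicate at 25 uM, with actives followed up in concentration series; DMSO served as negative control.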

Assay [16] addresses human Norepinephrine Transporter (NET), SLC6A2 (gene 6530) (UniProt P23975). Description: NVS_TR_hNET: NovaScreen (NVS) Transporter Assay for human Norepinephrine Transporter (NET) (AID 2283377).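 Also: cell-free membrane protein extracted from CHO cells expressing human NET; displacement of radioligand from human NET seen as loss of scintillation signal.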 A digest of the protocol: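 CHO cell extracts expressing the transporter; tritiated or iodinated tracer displaced competitively; filtration plus scintillation readout at 1 h. Single-point duplicates at 25 uM, concentration series for follow-up; activity = signal drop relative to DMSO.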

PGR (gene 5241), sequence (P06401 whole entry, looked up): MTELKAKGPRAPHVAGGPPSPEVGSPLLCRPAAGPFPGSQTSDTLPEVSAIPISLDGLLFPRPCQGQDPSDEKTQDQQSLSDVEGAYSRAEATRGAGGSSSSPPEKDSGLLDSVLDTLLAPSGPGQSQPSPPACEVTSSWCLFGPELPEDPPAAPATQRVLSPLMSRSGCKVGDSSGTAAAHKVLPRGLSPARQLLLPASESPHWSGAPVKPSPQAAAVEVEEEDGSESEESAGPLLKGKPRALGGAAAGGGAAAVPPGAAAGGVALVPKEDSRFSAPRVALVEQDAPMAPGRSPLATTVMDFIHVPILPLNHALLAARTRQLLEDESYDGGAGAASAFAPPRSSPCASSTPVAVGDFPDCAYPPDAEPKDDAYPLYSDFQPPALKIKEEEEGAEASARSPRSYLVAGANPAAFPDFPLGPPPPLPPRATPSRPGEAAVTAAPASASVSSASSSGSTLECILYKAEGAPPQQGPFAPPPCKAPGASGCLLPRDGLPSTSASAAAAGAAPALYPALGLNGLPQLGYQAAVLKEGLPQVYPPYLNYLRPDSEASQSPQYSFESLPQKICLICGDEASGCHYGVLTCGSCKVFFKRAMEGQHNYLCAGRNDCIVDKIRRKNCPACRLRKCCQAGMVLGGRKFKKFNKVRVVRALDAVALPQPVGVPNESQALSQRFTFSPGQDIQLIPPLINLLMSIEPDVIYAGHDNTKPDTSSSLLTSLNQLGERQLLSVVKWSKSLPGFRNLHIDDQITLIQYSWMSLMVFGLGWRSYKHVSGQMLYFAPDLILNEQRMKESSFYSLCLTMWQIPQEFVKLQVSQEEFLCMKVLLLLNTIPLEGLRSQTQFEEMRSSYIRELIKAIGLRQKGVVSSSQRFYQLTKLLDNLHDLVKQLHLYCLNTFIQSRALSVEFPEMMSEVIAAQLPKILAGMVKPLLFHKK
Estrogen receptor beta (Homo sapiens), sequence (Q92731 whole entry, looked up, the tested form may be a part): as the sequence (Q92731 whole entry, looked up, the tested form may be a part) above
Androgen Receptor/SRC-1 Co-activator, AR (gene 367), sequence (P10275 whole entry, looked up, the tested form may be a part): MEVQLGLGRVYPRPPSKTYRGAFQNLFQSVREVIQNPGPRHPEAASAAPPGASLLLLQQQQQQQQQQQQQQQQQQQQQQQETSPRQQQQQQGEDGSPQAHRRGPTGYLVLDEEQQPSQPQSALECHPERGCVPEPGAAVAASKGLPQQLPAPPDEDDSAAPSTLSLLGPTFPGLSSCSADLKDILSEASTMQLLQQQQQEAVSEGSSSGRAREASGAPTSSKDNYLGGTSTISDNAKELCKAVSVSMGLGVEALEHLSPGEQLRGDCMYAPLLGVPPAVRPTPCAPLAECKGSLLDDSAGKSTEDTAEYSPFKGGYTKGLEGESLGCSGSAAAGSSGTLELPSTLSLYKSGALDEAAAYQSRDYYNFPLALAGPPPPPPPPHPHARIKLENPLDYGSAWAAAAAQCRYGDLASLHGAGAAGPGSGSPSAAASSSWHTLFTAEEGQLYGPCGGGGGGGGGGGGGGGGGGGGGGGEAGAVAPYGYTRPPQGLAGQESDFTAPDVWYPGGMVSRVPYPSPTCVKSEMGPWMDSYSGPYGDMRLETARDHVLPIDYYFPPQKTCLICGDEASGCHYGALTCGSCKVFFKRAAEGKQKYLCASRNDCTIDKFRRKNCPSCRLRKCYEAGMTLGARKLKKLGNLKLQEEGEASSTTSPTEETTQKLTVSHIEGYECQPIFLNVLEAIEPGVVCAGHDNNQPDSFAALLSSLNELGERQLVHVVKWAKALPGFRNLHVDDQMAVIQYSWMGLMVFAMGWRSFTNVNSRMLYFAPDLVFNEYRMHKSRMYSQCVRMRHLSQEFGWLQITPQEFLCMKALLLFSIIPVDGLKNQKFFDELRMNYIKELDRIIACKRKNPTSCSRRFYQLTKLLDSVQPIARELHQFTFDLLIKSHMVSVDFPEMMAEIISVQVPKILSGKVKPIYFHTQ
rat Serotonin Transporter (SERT), Slc6a4 (gene 25553), sequence (P31652 whole entry, looked up): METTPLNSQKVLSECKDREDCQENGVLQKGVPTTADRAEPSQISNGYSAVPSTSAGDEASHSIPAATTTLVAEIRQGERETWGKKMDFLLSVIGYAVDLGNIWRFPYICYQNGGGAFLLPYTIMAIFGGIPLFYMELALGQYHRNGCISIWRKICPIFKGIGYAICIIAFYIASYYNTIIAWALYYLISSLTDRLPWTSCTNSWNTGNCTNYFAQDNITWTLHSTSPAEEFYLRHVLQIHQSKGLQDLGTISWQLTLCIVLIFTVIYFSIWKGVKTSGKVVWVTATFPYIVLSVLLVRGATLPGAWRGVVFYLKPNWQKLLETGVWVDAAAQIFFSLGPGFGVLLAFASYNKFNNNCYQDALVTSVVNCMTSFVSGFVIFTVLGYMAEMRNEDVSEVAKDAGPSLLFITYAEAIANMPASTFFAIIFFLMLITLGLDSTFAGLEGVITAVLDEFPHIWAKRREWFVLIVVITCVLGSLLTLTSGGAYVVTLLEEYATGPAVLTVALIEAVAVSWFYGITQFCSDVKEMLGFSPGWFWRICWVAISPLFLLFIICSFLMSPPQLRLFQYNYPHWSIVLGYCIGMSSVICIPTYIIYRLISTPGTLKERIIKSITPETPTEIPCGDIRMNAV

Turning to `COCCOCCC[Si](C)(O[Si](C)(C)C)O[Si](C)(C)C`, the half-maximal activity concentration (AC50) is 76.1 µM (active) in assay [1]; 50 µM (active) in assay [2]; 34.3 µM (active) in [3]; 58.7 µM (active) in assay [5]; 51.5 µM (active) in assay [6]. In addition, the outcome in assay [4] and in assay [7] was inactive.
As for `CCCCCCCCCCCCCC[P+](CCCC)(CCCC)CCCC`, the AC50 in assay [8] is 14.3 µM (active); in assay [3] it was 3.59 µM (active); in assay [4], 12.3 µM (active); in assay [9], 8.54 µM (active); in [10] it was 3.23 µM (active); in [7], 0.0885 µM (active). Also, in [11], the AC50 was 3.82 µM (active). Further, the result in assay [1], in assay [5] and in assay [6] was inactive.
Consider `CCCCOC(=O)[C@H](C)O`, for which the result in [1] was inactive.
Regarding `OCC1CCCO1` (configuration not stated), the compound was called inactive in assay [1], in assay [2], in assay [3], in assay [5] and in assay [6].
On to `O=C1C=CC(=O)N1c1ccccc1`, for which the outcome in [1] and in assay [5] was inactive. Also, the AC50 was 16.4 µM (active) in [3] and 25.6 µM (active) in [4].
For the compound `O=C(c1ccccc1)c1ccc(O)cc1O`, the AC50 in [8] is 1.42 µM (active); in assay [1], 22.7 µM (active).
For `CC(=O)CCC(C)C`, the half-maximal activity concentration (AC50) in assay [1] was 69.3 µM (active). Further, the result in [12] was inactive.
Regarding `Oc1ccc(C2(c3ccc(O)c(C4CCCCC4)c3)CCCCC2)cc1C1CCCCC1`, the call in assay [13] was inactive.
As for `CCN(CC)c1ccc(N=Nc2ccccc2)cc1`, the compound was classed as inactive in [13], in assay [14] and in [12]. In assay [15], the concentration at half-maximal activity (AC50) was 3.36 µM (active).
As to `Cc1cnccn1`, in assay [13], the result was inactive.
As for `CC(C)Nc1ccc(NC(C)C)c2c1C(=O)c1ccccc1C2=O`, the outcome in assay [1], in assay [5] and in [6] was inactive.
On to `C#CC(O)CCC` (configuration not stated), for which, in assay [11], the result was inactive.
For `Cc1ccc(S(=O)(=O)C(I)I)cc1`, the half-maximal activity concentration (AC50) in assay [14] is 15.6 µM (active).
With `CSc1ccc(O)cc1C`, the result in [13] and in assay [15] was inactive. The AC50 is 19.4 µM (active) in assay [14], 33.9 µM (active) in assay [12] and 36.4 µM (active) in assay [16].
